Results reported in PubChem BioAssay (NCATS).
Results filed as inconclusive are left out. Entries that show only a call come without a potency. The source made the active and inactive calls. The call rests on the fitted dose curve; in most records, active means well fitted curve in the direction sought with a large enough effect; inconclusive means small, poorly fitted or top-dose-only effect, or another doubt; inactive means no such curve, though single readings can be large; an effect the other way counts as inactive or inconclusive.

Test: qHTS assay to identify small molecule inhibitors of chordoma cells - UCH-1 (AID 1259355); further: nearly all actives have a fitted effect of over 55% in size
Settings: UCH-1 chordoma viability, CellTiter-Glo, 48 h, combination, with auranofin plus four topoisomerase inhibitors; series mostly up to 46.1 µM
In short: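 Seed 800 cells per well; incubate overnight at 37 C, 5% CO2. Add test compounds (15 concentrations), then the auranofin–topoisomerase-agent combination. Incubate 48hr, add CellTiter-Glo, wait 30min, read luminescence.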
With COc1cc2c(cc1OC)C(=O)C(CC1CCN(Cc3ccccc3)CC1)C2 (configuration not stated) the Potency was “inactive”. With Cc1c(C(N)=O)cc([N+](=O)[O-])cc1[N+](=O)[O-] the Potency was “inactive”. For CN(C/C=C/c1ccccc1)Cc1cccc2ccccc12, the Potency was “inactive”. With Nc1nc2ncc(CNc3ccc(C(=O)N[C@@H](CCC(=O)O)C(=O)O)cc3)nc2c(=O)[nH]1 the Potency was “inactive”. For CC1=C(C(=O)OC(C)C)C(c2cccc([N+](=O)[O-])c2)C(C(=O)OC2CN(C(c3ccccc3)c3ccccc3)C2)=C(N)N1 (configuration not stated), the Potency was “inactive”. For CCN1CCCC1=O, the Potency was “inactive”. For O=C(O)c1cc2cc(Cc3cccnc3)ccc2o1, the Potency was “inactive”. For CC(CCc1ccccc1)NCC(O)c1ccc(O)c(C(N)=O)c1 (configuration not stated), the Potency was “inactive”. In the case of CN1CCN(CCCN2c3ccccc3Sc3ccc(S(=O)(=O)N(C)C)cc32)CC1, the Potency was “inactive”. For CC[C@@H](CO)NCCN[C@@H](CC)CO, the Potency was “inactive”. In the case of CCCC(=O)Nc1ccc(OCC(O)CNC(C)C)c(C(C)=O)c1 (configuration not stated), the Potency was “inactive”. With O=C(CCCN1CCC(O)(c2ccc(Br)cc2)CC1)c1ccc(F)cc1 the Potency was “inactive”. For CCCCCCCCCCOCC(O)CN (configuration not stated), the Potency was “inactive”. For c1ccc(CNCCNCc2ccccc2)cc1, the Potency was “inactive”. With Cc1cccc(C)c1NC(=O)CN1CCN(CCCC(c2ccc(F)cc2)c2ccc(F)cc2)CC1 the Potency was “inactive”. For CCOC(=O)[C@H](CCc1ccccc1)N[C@@H](C)C(=O)N1Cc2ccccc2C[C@H]1C(=O)O, the Potency was “inactive”. For O=S1(=O)c2cccc3cccc(c23)N1CCCN1CCN(c2ccc(F)cc2)CC1, the Potency was “inactive”. With O=C(Nc1ccc(Oc2ccc(Cl)cc2)c(Cl)c1)c1cc(I)cc(I)c1O the Potency was “inactive”. With Oc1ccc(Cl)c2cccnc12 the Potency was “inactive”.

Test: qHTS assay to identify small molecule inhibitors of chordoma cells - UCH-2 (AID 1259356)
Settings: UCH-2 chordoma viability, CellTiter-Glo ATP luminescence, 48 h; series mostly up to 46.1 µM
In the case of O=C(O)CNC(=O)c1ccccc1, the Potency was “inactive”. For COc1cc2c(cc1OC)C(=O)C(CC1CCN(Cc3ccccc3)CC1)C2 (configuration not stated), the Potency was “inactive”. With COc1ccc(OC)c(C(O)CNC(=O)CN)c1 (configuration not stated) the Potency was “inactive”. For C[C@H]1C[C@H]2[C@@H]3CCC4=CC(=O)C=C[C@]4(C)[C@@]3(Cl)[C@@H](O)C[C@]2(C)[C@@]1(O)C(=O)CO, the Potency was “inactive”. For Cc1c(C(N)=O)cc([N+](=O)[O-])cc1[N+](=O)[O-], the Potency was “inactive”. For CN(C/C=C/c1ccccc1)Cc1cccc2ccccc12, the Potency was “inactive”. With CN(C)CCCOc1nn(Cc2ccccc2)c2ccccc12 the Potency was “inactive”. With Cc1cc(=O)n(-c2ccccc2)n1C the Potency was “inactive”. In the case of Nc1nc2ncc(CNc3ccc(C(=O)N[C@@H](CCC(=O)O)C(=O)O)cc3)nc2c(=O)[nH]1, the Potency was “inactive”. For C/C=C(/C(=C/C)c1ccc(O)cc1)c1ccc(O)cc1, the Potency was “inactive”. For CC1=C(C(=O)OC(C)C)C(c2cccc([N+](=O)[O-])c2)C(C(=O)OC2CN(C(c3ccccc3)c3ccccc3)C2)=C(N)N1 (configuration not stated), the Potency was “inactive”. In the case of O=C1c2ccccc2C(=O)C1c1ccccc1, the Potency was “inactive”. For CCOc1ccc(Cc2nccc3cc(OCC)c(OCC)cc23)cc1OCC, the Potency was “inactive”. With Cc1c(C(C)C)c(=O)n(-c2ccccc2)n1C the Potency was “inactive”. With CCN1CCCC1=O the Potency was “inactive”. With O=C(O)c1cc2cc(Cc3cccnc3)ccc2o1 the Potency was “inactive”. In the case of CC(CCc1ccccc1)NCC(O)c1ccc(O)c(C(N)=O)c1 (configuration not stated), the Potency was “inactive”. In the case of CC(=O)Oc1ccc(C(c2ccc(OC(C)=O)cc2)c2ccccn2)cc1, the Potency was “inactive”. With COc1cc2c(cc1OC)[C@@H]1CC(=O)[C@@H](CC(C)C)CN1CC2 the Potency was “inactive”. In the case of CN1CCN(CCCN2c3ccccc3Sc3ccc(S(=O)(=O)N(C)C)cc32)CC1, the Potency was “inactive”. With CC[C@@H](CO)NCCN[C@@H](CC)CO the Potency was “inactive”. For O=c1c(-c2ccccc2)c1-c1ccccc1, the Potency was “inactive”. In the case of CCCC(=O)Nc1ccc(OCC(O)CNC(C)C)c(C(C)=O)c1 (configuration not stated), the Potency was “inactive”. In the case of O=C(CCCN1CCC(O)(c2ccc(Br)cc2)CC1)c1ccc(F)cc1, the Potency was “inactive”. With CCCCCCCCCCOCC(O)CN (configuration not stated) the Potency was “inactive”. With c1ccc(CNCCNCc2ccccc2)cc1 the Potency was “inactive”. With OC(CCN1CCCCC1)(c1ccccc1)c1ccccc1 the Potency was “inactive”. For Cc1cccc(C)c1NC(=O)CN1CCN(CCCC(c2ccc(F)cc2)c2ccc(F)cc2)CC1, the Potency was “inactive”. With CCOC(=O)[C@H](CCc1ccccc1)N[C@@H](C)C(=O)N1Cc2ccccc2C[C@H]1C(=O)O the Potency was “inactive”. For O=C1[C@H]2CCCC[C@H]2C(=O)N1CCCCN1CCN(c2nsc3ccccc23)CC1, the Potency was “inactive”. For O=S1(=O)c2cccc3cccc(c23)N1CCCN1CCN(c2ccc(F)cc2)CC1, the Potency was “inactive”. For Oc1c(I)cc(Cl)c2cccnc12, the Potency was “inactive”. With O=C(Nc1ccc(Oc2ccc(Cl)cc2)c(Cl)c1)c1cc(I)cc(I)c1O the Potency was “inactive”.
